The values that follow come from PubChem BioAssay.

The target in assay [1] is Albumin (Bos taurus) (UniProt P02769). The assay is described as follows: compounds binding labelled BSA control protein – biochemical, small-molecule microarray, Alexa647 label, 635/667 nm fluorescence, artefact control for SMM control protein annotation, profiling panel (AID 1118).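 Further: score merges 667 nm emission intensity and signal-to-noise per printed compound spot.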 The settings on record: BSA-A647 binding, fluorescence 635 nm, higher = more signal.
Chain of Albumin (Bos taurus) (P02769 whole entry, looked up): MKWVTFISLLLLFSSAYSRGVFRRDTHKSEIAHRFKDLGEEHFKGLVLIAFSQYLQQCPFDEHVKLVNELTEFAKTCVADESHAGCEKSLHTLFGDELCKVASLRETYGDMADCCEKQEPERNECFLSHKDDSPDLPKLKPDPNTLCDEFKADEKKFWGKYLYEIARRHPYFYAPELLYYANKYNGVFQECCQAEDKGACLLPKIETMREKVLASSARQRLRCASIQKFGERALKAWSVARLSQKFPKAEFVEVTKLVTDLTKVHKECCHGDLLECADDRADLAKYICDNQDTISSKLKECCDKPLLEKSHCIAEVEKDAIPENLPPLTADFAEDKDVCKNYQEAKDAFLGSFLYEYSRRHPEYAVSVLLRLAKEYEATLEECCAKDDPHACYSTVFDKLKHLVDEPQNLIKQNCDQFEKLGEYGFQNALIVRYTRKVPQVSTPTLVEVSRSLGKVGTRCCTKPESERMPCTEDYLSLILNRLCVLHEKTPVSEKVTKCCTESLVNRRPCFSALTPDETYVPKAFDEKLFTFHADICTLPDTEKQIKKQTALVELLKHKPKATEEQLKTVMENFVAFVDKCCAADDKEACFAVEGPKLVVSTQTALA
The nature of assay [2]: probe aXIP binding to arrayed compounds – biochemical, NeuroSMM set, 635/667 nm fluorescence, primary screen (AID 1119).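 Further: probe is the protein aXip251-270 applied at 1 µg/mL to compound-printed slides; binding of probe to printed compounds measured as 667 nm fluorescence plus signal to noise.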 The settings on record: small-molecule microarray, higher = more signal, called active from +8 up or from −8 down.
Assay [3] can be described thus: probe aNOTCH3 binding on compound microarray – biochemical, small-molecule microarray, 635/667 nm fluorescence, primary screen (AID 1120).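 Further: probe is a biotin-tagged antibody raised against NOTCH3 rather than NOTCH3 protein; score merges spot fluorescence near 667 nm with spot signal to noise.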 The settings on record: higher = more signal.
A short description of assay [4]: probe aNOTCH2 binding on compound microarray – biochemical, small-molecule microarray, 635/667 nm fluorescence, primary screen (AID 1121).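 Further: score merges feature fluorescence read at 667 nm with its signal to noise.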 The settings on record: higher = more signal.
Assay [5] addresses Carbonic anhydrase 2 (Homo sapiens) (UniProt P00918). Nature of the assay: compounds binding carbonic anhydrase 2 – biochemical, small-molecule microarray, Alexa647-labelled CAII, profiling panel (AID 1122). Particulars: CAII-A647 binding fluorescence, higher = more signal.
Assay [6] can be described thus: COS7 lysate on small-molecule microarray, probe aHis, 635 nm (AID 1123).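 Further: z-score combines 667nm fluorescence intensity with signal-to-noise per printed compound spot.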 Particulars: COS7 cell lysate, fluorescence, higher = more signal.
A short description of assay [7]: probe aLAP1 signal on lysate-treated microarray – cell lysate, small-molecule microarray, COS7 lysate, primary screen (AID 1124).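 Further: lysate comes from COS7 cells expressing LAP1 and is applied at 0.3 µg/mL; score merges spot fluorescence near 667 nm with signal-to-noise over triplicate slides.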 The settings on record: probe aLAP1, fluorescence, higher = more signal.
The test system of assay [8] is Sam68 (KHDRBS1). Nature of the assay: compounds binding KHDRBS1 protein – biochemical, small-molecule microarray, 635 nm fluorescence, primary screen (AID 1125).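 Further: score merges 667 nm channel intensity with signal to noise over triplicate slides.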 Particulars: higher = more signal.
In assay [9] the test system is Chordin-like protein 2 (CHRDL2). The assay is described as follows: compounds binding chordin-like 2 – biochemical, small-molecule microarray, 635 nm fluorescence, primary screen (AID 1126).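 Further: printed compound slides probed with Chrdl2 protein at 4 µg/mL for 1 h at 4 C; score merges 667 nm emission intensity with signal to noise over three replicate slides.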 Particulars: fluorescence 635 nm, higher = more signal.
For assay [10], the target named is Concanavalin-A (Canavalia ensiformis) (UniProt P02866). The assay is described as follows: compounds binding concanavalin A lectin – biochemical, small-molecule microarray, Alexa647 label, 635 nm, artefact control for SMM control protein annotation, primary screen (AID 1127).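 Further: z combines 667 nm emission intensity with signal-to-noise across three replicate slides.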 Particulars: ConA-A647 binding fluorescence, higher = more signal.
Chain of Concanavalin-A (Canavalia ensiformis) (P02866 whole entry, looked up): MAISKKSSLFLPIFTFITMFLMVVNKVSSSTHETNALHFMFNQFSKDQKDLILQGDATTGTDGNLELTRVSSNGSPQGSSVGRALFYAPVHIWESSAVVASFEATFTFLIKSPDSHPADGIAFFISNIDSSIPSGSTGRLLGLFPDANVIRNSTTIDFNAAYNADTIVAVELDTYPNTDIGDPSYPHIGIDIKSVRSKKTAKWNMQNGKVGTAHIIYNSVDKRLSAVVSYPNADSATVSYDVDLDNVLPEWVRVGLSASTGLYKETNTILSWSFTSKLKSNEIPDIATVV
A short description of assay [11]: compounds binding Alexa647 anti-His antibody – biochemical, small-molecule microarray, 635 nm fluorescence, artefact control for SMM control protein annotation, primary screen (AID 1128).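 Further: score merges feature fluorescence with signal-to-noise for each printed compound spot.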 Particulars: higher = more signal.
Assay [12] relates to Human papillomavirus type 1a E7 protein (residues 1-88). The assay is described as follows: HPV1a E7 small-molecule binders, primary screen, biochemical, small-molecule microarray, residues 1-88, 635 nm (AID 1129). Particulars: small-molecule microarray binding, fluorescence 635 nm; higher = more signal.
Assay [13] addresses Focal adhesion kinase 1 (Homo sapiens) (UniProt Q05397). Nature of the assay: PTK2 protein binding on printed compound slides – biochemical, small-molecule microarray, 635/667 nm fluorescence, BSA, DTT, primary screen (AID 1130).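 Further: composite of spot emission at 667 nm and signal to noise over triplicate slides.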 Particulars: 635 nm fluorescence, higher = more signal.
Assay [14] has as its system Fibrinogen (Alexa647-labelled). Nature of the assay: Alexa647-fibrinogen binding to printed small molecules – biochemical, small-molecule microarray, 635/667 nm fluorescence, artefact control for SMM control-protein annotation, profiling panel (AID 1131).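 Further: z-score merges 667 nm fluorescence with per-spot signal-to-noise over triplicate slides.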 Particulars: fibrinogen-A647 binding fluorescence, higher = more signal.
Assay [15] concerns the target Follistatin (Homo sapiens) (UniProt P19883). The assay is described as follows: FST protein binding to printed compounds – biochemical, small-molecule microarray, 635/667 nm fluorescence, primary screen (AID 1132). Particulars: 635 nm fluorescence, higher = more signal.
For assay [16], the target named is Fibroblast growth factor 2 (Homo sapiens) (UniProt P09038). Nature of the assay: basic fibroblast growth factor binding to printed compounds – biochemical, small-molecule microarray, 635/667 nm fluorescence, primary screen (AID 1133). The settings on record: FGF2, fluorescence 635/667, higher = more signal.
Chain of Fibroblast growth factor 2 (Homo sapiens) (P09038 whole entry, looked up): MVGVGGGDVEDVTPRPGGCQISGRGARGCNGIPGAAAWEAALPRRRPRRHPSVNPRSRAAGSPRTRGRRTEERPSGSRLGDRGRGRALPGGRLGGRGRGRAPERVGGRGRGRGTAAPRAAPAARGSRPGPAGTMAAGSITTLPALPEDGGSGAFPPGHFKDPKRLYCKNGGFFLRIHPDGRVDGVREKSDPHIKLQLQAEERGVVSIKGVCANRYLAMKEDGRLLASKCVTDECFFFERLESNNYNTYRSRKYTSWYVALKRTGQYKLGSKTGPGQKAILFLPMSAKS
Assay [17] is described as follows: JC-1 mitochondrial potential readout, lung cancer cells – cell-based, A549, JC-1 fluorescence, basal, 24 h, 100 nL, profiling panel (AID 1138).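 Further: A549 lung adenocarcinoma cells under basal conditions with no added stimulus; test concentration not given here.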 The settings on record: higher = more signal.
The subject of assay [18] is Lefty1. Nature of the assay: Lefty1 protein binding to printed compounds – biochemical, small-molecule microarray, 635/667 nm fluorescence, primary screen (AID 1139). The settings on record: fluorescence 635/667, higher = more signal.
In assay [19] the test system is wheat germ agglutinin (Triticum aestivum), Alexa647-labelled. Nature of the assay: Alexa647-WGA lectin binding to printed small molecules – biochemical, small-molecule microarray, 635/667 nm fluorescence, artefact control for SMM control-protein annotation, profiling panel (AID 1140).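 Further: score merges 667 nm feature emission with signal to noise over triplicate slides.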 Particulars: WGA-A647 binding, 635 nm fluorescence, higher = more signal.
Assay [20] addresses Luciferin 4-monooxygenase (Photinus pyralis) (UniProt P08659). The assay is described as follows: inhibition of purified Photinus pyralis luciferase – biochemical, luminescence, purified enzyme, 2006 set, primary screen (AID 1141).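 Further: cell-free assay with purified firefly luciferase at 100 ng per well in PBS; test concentration not given here.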 The settings on record: purified firefly luciferase, SteadyGlo luminescence, 30 min; higher = more signal, called active from +8 up or from −8 down.

Activity calls are given as the source filed them.

Chain of Focal adhesion kinase 1 (Homo sapiens) (Q05397 whole entry, looked up): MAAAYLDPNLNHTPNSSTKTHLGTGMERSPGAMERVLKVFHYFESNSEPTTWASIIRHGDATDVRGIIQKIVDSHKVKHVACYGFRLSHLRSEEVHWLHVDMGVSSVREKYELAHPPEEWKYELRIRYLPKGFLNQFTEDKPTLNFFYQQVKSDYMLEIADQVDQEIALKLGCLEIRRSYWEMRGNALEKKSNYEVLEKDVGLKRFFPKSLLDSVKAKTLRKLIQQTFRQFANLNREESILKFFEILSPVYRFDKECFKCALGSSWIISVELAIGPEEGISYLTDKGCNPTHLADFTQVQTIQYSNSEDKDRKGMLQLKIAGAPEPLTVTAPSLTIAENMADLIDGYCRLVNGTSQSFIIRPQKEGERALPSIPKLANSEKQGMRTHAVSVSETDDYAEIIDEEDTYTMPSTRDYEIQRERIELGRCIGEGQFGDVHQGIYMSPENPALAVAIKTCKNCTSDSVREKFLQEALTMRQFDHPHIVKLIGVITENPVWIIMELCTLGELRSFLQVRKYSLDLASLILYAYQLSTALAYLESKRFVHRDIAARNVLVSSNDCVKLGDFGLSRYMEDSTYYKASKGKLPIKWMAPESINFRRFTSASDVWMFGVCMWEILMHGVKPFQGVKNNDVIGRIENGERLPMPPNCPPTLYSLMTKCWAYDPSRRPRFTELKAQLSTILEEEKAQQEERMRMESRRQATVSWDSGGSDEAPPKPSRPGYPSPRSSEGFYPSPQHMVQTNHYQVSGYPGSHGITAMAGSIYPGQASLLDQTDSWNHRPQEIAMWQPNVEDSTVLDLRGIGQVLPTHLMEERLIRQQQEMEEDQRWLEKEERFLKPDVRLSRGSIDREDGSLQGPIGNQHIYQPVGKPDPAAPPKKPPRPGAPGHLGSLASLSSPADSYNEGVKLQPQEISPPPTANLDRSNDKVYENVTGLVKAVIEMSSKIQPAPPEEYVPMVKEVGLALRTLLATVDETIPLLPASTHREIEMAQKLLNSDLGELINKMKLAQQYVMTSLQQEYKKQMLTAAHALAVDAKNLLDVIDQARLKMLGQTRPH
Chain of Follistatin (Homo sapiens) (P19883 whole entry, looked up): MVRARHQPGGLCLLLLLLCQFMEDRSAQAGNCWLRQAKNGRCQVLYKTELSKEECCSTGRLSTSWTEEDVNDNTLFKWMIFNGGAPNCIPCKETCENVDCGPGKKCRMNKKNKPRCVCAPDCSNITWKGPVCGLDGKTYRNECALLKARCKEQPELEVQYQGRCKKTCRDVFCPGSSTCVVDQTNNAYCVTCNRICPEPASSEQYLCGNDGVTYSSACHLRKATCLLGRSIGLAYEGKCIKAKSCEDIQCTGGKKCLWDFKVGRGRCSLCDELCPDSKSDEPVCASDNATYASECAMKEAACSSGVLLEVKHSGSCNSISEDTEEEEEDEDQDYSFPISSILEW
Chain of Luciferin 4-monooxygenase (Photinus pyralis) (P08659 whole entry, looked up): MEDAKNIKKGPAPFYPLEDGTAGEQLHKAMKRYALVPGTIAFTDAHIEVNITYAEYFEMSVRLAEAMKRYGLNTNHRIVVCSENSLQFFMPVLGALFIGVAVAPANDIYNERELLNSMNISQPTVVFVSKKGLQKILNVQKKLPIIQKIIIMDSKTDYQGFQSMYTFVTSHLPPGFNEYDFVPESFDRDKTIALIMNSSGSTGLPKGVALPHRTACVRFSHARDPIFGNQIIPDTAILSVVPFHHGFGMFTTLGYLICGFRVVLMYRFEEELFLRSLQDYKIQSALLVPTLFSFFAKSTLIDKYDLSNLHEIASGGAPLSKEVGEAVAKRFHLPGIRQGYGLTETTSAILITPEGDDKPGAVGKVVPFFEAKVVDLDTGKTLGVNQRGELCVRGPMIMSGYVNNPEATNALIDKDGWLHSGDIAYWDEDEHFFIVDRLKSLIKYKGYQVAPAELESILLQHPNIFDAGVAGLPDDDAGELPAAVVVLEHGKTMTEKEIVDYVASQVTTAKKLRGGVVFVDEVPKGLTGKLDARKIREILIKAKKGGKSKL

On to `C=CCNC(=O)[C@@H]1[C@H]2C(=O)O[C@H](c3ccccc3)[C@H](c3ccccc3)N2[C@H](c2ccc(O)cc2)[C@@]12C(=O)Nc1ccccc12`, for which the composite z-score in assay [1] is -0.989; in assay [3], -0.246; in assay [4] it was -0.22; in assay [5] it was 0.55; in [6] it was 1.12; in [7], 0.324. Further, the composite z-score in assay [8] was 0.502; in assay [9], -0.939; in assay [10], 0.516; in assay [11], -0.391; in assay [12], -0.227; in assay [13], 0.394. The composite z-score in [14] is -0.0121; in assay [15], 0.981; in assay [16], 0.143; in assay [18], 0.52; in [19] it was 0.567. In addition, the composite Z-score in assay [2] is 0.0737 (inactive). The z-score in [17] is 0.715; in [20], -1.03 (inactive).
`C=C[C@H](OC)[C@@H](OC(=O)Nc1ccc(OC)cc1)c1ccc(OC)c(O)c1`: the composite z-score was -2.02 in [1]; -0.374 in assay [3]; -0.181 in assay [4]; 0.633 in [5]; -0.844 in assay [6]; 0.0191 in assay [7]. Besides, the composite z-score in assay [8] was -0.667; in [9], -2.31; in [10] it was -2.17; in [11] it was -1.22; in assay [12], -1.3; in [13], 0.7. For the same molecule, the composite z-score in assay [14] is -2.93; in assay [15], -0.823; in assay [16], -1.23; in assay [18], -1.75; in [19] it was -2.18. Moreover, the composite Z-score in assay [2] is -0.403 (inactive). Moreover, the z-score in [17] was 1.19; in [20], -1.67 (inactive).
For the molecule `C=CCNC(=O)[C@@H]1[C@H]2C(=O)O[C@H](c3ccccc3)[C@H](c3ccccc3)N2[C@H](c2ccc(O)cc2)[C@@]12C(=O)Nc1ccc(C#Cc3ccc(OC)cc3)cc12`, the composite z-score is 0.29 in assay [1]; 0.0563 in assay [3]; -0.0451 in assay [4]; 0.31 in [5]; 0.928 in assay [6]; 0.482 in assay [7]. Besides, the composite z-score was 1.32 in assay [8]; -0.0134 in [9]; 1.12 in assay [10]; 1.11 in assay [11]; 1.2 in assay [12]; 0.552 in assay [13]. Besides, the composite z-score turned out to be 0.924 in [14]; 1.03 in assay [15]; 0.363 in assay [16]; 0.849 in assay [18]; 1.14 in [19]. Moreover, the composite Z-score in assay [2] was 0.422 (inactive). Moreover, the figures for the z-score in [17] and in assay [20] were -1.18 and -0.968 (inactive), respectively.
Turning to `COCCCNC(=O)[C@@]1(C)c2ccccc2C(=O)N(Cc2cc(F)cc(C(F)(F)F)c2)[C@H]1c1ccc(CO)cc1`, the composite z-score in assay [1] is -1.33; in assay [3], -0.336; in assay [4], -0.126; in assay [5], 0.74; in assay [6], 2.01; in assay [7] it was 0.346. Further, the composite z-score in [8] was 0.0363; in [9], -1.94; in [10], -0.453; in assay [11] it was -0.224; in assay [12] it was -1.01; in assay [13], -0.706. Further, the composite z-score in assay [14] is -1.61; in assay [15], -1.48; in assay [16], -0.521; in [18] it was -1.73; in assay [19] it was -1.26. Also, in assay [2], the composite Z-score is 0.0737 (inactive). In addition, the z-score is 1.25 in assay [17] and -1.13 (inactive) in assay [20].
Take `C=CCC(OC(C)=O)[C@@H]1[C@@H](N(Cc2ccc(-c3cccc(C(F)(F)F)c3)o2)C(=O)c2ccc(-c3ccccc3)cc2)c2cc(OCCCO)ccc2N1C(=O)Cc1ccc(OC)cc1` (stereo not given in full): the composite z-score is -0.84 in assay [1]; -0.0647 in assay [3]; -0.0832 in assay [4]; -0.149 in assay [5]; -0.249 in assay [6]; -0.231 in [7]. Besides, the composite z-score in assay [8] is -0.836; in assay [9], -0.0712; in [10], -1.26; in assay [11] it was -0.729; in assay [12], 0.0685; in assay [13], -0.0642. The composite z-score in [14] was -0.407; in assay [15], 0.451; in assay [16] it was -0.196; in assay [18], -0.128; in assay [19], 0.15. Further, in [2], the composite Z-score was 0.298 (inactive). Also, the z-score was 1.65 in assay [17] and -0.626 (inactive) in [20].
